Laboratory results: article PMC7862700, “An all-to-all approach to the identification of sequence-specific readers for epigenetic DNA modifications on cytosine”

Key:
Experiment in all cases: DAPPL (digital affinity profiling via proximity ligation, sequencing); 10 mM Tris-HCl pH 7.5, 50 mM NaCl, 1 mM DTT, 4% glycerol, room temperature, 30 min; GST-TFs on glutathione beads, 16-mer random dsDNA library, 0.1% formaldehyde crosslink after washing; high values mean tight binding
Conditions in all cases: protein: recombinant; tags: N-terminal GST; dsDNA, one strand shown
FEV = target: T1, FEV (Homo sapiens, UniProt Q99581 1-238)
T1 sequence: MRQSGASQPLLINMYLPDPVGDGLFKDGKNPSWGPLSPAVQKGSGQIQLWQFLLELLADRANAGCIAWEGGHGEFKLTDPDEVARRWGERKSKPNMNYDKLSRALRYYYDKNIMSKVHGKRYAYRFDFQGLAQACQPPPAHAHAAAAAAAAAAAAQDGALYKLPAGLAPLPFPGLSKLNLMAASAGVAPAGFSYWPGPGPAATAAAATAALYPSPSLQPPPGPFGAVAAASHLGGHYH
Outline: (§1)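 GST fusions of human transcription factors were expressed in yeast and captured with glutathione beads. Once given DNA barcodes and pooled alongside a tag-only sample, they were incubated for 30 min at room temperature with 200 nmole of a random double-stranded 16-mer DNA library in Tris/NaCl/DTT/glycerol buffer, then washed, crosslinked (0.1% formaldehyde), proximity-ligated, PCR-amplified and sequenced on an Illumina NextSeq500. The binding signal of each hexamer is its read frequency for a factor divided by its frequency for the tag-only sample.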

ETV5 = ETV5 (Homo sapiens, UniProt P41161 1-510)
Outline: as §1

SPIC = target: T2, SPIC (Homo sapiens, UniProt Q8N5J4 1-248)
T2 sequence: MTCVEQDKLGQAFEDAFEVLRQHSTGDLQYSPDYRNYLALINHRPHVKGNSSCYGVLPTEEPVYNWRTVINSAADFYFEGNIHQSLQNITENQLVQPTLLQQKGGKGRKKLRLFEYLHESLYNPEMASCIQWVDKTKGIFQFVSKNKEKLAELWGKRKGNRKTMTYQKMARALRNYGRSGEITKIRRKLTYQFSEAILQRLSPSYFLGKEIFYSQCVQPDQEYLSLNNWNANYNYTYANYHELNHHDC
Outline: as §1

ELF4 = ELF4 (Homo sapiens, UniProt Q99607 1-663)
Outline: as §1

ELK4 = target: T3, ELK4 (Homo sapiens, UniProt P28324-2 1-405)
T3 sequence: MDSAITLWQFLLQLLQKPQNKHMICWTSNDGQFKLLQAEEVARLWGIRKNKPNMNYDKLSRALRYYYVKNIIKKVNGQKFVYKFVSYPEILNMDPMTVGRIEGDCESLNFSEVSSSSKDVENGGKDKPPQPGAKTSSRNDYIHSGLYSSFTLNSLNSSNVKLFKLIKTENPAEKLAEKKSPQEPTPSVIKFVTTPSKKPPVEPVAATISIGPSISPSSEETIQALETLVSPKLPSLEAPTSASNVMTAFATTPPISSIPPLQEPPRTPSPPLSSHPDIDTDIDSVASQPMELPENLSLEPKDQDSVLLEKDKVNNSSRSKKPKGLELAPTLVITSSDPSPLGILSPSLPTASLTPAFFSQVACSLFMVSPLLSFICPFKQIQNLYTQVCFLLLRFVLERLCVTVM
Outline: as §1

ETV2 = target: T4, ETV2 (Homo sapiens, UniProt O00321 1-342)
T4 sequence: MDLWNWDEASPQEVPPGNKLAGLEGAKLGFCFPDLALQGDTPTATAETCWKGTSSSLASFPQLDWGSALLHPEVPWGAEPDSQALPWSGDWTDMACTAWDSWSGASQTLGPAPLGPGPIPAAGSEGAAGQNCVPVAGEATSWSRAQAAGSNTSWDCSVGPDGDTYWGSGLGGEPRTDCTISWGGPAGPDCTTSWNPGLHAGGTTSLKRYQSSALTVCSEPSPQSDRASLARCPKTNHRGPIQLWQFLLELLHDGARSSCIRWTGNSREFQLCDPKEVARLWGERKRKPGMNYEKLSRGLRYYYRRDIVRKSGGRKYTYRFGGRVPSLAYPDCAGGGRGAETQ
Outline: as §1

ELF3 = target: T5, ELF3 (Homo sapiens, UniProt P78545 1-371)
T5 sequence: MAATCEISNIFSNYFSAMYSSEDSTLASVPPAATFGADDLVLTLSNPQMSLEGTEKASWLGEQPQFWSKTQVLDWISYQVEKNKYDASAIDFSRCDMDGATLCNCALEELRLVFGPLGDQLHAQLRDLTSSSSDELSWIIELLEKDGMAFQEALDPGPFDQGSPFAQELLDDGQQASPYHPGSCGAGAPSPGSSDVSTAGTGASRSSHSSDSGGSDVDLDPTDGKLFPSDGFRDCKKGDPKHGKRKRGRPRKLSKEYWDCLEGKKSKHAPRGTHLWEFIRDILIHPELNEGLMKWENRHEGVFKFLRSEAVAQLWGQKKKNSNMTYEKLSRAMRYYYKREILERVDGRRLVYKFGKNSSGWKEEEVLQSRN
Outline: as §1

ETV1 = ETV1 (Homo sapiens, UniProt P50549 1-477)
Outline: as §1

ERF = target: T6, ERF (Homo sapiens, UniProt P50548 1-548)
T6 sequence: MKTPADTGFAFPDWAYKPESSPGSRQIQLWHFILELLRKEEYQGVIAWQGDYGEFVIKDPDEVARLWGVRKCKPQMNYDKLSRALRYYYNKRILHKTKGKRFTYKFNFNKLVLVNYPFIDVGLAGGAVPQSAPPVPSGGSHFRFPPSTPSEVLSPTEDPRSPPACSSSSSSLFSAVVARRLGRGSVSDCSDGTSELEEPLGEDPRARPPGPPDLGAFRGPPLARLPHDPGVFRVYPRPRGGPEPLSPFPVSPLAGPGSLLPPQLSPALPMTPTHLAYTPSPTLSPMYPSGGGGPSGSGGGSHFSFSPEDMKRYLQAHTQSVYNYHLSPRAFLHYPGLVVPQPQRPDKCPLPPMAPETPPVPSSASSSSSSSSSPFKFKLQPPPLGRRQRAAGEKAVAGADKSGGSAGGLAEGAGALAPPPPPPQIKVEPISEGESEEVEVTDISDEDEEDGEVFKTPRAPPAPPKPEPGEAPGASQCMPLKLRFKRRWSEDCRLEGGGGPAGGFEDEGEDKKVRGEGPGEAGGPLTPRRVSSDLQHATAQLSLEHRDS
Outline: as §1

ETV3L = target: T7, ETV3L (Homo sapiens, UniProt Q6ZN32 1-361)
T7 sequence: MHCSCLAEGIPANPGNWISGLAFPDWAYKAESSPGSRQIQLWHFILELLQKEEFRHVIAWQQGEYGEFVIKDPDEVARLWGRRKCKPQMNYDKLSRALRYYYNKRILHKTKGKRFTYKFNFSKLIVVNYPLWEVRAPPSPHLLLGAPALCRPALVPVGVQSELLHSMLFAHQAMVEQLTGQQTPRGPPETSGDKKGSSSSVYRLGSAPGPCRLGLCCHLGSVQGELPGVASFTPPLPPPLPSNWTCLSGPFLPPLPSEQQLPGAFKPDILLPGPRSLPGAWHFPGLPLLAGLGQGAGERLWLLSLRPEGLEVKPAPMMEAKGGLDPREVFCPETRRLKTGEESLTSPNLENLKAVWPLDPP
Outline: as §1

ETS2 = target: T8, ETS2 (Homo sapiens, UniProt P15036 1-469)
T8 sequence: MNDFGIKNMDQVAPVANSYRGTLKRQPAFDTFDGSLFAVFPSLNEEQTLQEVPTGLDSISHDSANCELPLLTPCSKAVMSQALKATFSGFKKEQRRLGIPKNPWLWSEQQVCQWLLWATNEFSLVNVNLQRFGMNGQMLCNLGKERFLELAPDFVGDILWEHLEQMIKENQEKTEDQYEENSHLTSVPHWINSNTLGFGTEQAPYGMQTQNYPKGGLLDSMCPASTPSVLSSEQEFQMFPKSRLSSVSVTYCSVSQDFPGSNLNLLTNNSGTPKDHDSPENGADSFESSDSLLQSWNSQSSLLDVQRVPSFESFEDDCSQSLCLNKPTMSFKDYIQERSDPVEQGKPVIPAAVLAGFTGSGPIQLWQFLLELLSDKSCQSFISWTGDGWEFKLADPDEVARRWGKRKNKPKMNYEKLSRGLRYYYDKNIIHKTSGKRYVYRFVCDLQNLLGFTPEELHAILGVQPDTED
Outline: as §1

SPDEF = target: T9, SPDEF (Homo sapiens, UniProt O95238 1-335)
T9 sequence: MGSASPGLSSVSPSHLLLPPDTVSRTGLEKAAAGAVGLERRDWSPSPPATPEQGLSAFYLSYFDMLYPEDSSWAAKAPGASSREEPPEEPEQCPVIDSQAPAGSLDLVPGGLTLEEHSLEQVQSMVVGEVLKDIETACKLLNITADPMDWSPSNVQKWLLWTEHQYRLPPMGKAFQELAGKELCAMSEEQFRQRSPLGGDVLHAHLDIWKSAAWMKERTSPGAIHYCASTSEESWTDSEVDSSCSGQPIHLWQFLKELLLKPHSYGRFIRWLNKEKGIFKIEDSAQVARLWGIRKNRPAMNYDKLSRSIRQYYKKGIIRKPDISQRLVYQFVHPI
Outline: as §1

ETV7 = target: T10, ETV7 (Homo sapiens, UniProt Q9Y603 1-341)
T10 sequence: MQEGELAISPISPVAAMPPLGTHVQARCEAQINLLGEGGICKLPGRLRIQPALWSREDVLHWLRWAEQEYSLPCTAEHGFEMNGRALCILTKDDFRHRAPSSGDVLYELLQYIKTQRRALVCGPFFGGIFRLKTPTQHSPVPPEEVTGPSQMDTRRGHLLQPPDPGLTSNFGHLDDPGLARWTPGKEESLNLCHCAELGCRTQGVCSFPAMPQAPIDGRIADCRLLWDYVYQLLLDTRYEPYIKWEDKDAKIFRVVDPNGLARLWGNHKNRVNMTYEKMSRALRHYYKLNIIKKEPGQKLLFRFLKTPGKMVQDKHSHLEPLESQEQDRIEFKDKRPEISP
Outline: as §1

ELF5 = target: T11, ELF5 (Homo sapiens, UniProt Q9UKW6-2 1-255)
T11 sequence: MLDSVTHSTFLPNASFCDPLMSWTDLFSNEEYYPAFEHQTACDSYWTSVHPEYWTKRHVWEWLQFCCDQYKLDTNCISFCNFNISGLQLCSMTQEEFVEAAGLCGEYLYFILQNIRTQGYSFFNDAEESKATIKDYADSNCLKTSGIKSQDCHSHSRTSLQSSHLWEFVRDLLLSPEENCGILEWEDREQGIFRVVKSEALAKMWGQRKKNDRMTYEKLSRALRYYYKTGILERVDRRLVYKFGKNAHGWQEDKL
Outline: as §1

ETV3 = target: T12, ETV3 (Homo sapiens, UniProt P41162-2 1-143)
T12 sequence: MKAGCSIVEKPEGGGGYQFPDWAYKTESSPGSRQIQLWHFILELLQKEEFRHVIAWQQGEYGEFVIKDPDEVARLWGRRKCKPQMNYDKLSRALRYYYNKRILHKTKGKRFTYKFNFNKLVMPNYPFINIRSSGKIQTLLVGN
Outline: as §1

ETV6 = ETV6 (Homo sapiens, UniProt P41212 1-452)
Outline: as §1

Chain of ETV5 (P41161 whole entry): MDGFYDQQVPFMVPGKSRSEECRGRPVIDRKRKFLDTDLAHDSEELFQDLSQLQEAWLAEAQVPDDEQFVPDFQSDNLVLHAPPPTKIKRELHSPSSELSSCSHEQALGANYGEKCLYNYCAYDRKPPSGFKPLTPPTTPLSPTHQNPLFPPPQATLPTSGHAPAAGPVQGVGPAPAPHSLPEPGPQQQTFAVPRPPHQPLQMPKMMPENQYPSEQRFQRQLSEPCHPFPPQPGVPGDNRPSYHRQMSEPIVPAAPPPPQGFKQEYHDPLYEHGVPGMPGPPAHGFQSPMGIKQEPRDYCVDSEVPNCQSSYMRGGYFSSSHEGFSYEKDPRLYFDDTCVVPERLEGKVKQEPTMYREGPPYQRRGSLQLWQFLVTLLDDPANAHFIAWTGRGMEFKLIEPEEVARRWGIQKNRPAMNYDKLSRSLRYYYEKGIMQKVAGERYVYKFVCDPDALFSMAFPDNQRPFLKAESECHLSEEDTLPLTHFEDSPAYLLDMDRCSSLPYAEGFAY
Chain of ETV1 (P50549 whole entry): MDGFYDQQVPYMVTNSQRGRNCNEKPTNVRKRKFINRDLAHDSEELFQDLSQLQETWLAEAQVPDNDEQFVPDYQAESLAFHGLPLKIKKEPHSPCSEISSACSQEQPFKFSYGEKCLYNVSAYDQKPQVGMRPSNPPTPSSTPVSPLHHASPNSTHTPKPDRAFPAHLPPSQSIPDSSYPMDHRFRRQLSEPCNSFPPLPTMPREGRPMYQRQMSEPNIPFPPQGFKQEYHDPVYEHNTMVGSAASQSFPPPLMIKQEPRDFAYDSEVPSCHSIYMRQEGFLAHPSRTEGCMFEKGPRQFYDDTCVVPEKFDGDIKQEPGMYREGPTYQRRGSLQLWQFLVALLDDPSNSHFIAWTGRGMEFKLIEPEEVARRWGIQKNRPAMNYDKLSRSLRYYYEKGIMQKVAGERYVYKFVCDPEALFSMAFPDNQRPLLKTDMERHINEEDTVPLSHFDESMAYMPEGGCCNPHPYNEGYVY
Chain of ETV6 (P41212 whole entry): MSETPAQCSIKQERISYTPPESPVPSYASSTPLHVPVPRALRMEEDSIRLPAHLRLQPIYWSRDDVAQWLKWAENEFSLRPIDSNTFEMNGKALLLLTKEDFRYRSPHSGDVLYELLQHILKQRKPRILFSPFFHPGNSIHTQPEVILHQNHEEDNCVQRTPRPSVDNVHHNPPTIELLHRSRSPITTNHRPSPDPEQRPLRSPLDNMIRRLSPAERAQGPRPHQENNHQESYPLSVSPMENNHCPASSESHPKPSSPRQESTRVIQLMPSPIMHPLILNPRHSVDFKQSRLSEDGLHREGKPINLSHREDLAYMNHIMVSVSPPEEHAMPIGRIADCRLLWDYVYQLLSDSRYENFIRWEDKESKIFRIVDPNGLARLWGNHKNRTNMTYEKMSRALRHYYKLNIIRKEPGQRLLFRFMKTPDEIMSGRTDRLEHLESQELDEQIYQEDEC
Chain of ELF4 (Q99607 whole entry): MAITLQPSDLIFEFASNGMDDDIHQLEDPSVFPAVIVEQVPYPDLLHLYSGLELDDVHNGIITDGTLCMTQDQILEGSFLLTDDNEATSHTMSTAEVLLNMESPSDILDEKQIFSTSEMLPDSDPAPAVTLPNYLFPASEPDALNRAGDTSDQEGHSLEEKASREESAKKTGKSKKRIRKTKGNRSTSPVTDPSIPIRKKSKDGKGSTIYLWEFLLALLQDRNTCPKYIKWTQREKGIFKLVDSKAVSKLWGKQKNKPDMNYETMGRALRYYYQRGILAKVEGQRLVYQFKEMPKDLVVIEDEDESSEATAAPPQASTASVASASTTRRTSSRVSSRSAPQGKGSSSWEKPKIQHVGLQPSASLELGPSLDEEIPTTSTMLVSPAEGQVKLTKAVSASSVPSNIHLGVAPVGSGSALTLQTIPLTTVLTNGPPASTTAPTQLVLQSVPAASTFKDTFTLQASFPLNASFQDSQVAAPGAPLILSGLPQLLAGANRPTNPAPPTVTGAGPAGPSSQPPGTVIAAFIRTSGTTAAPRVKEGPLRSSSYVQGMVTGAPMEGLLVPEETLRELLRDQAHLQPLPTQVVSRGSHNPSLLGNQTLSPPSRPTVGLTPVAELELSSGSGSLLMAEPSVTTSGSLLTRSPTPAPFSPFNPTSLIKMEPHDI

Sequence	binding signal (FEV)	binding signal (ETV5)	binding signal (SPIC)	binding signal (ELF4)	binding signal (ELK4)	binding signal (ETV2)	binding signal (ELF3)	binding signal (ETV1)	binding signal (ERF)	binding signal (ETV3L)	binding signal (ETS2)	binding signal (SPDEF)	binding signal (ETV7)	binding signal (ELF5)	binding signal (ETV3)	binding signal (ETV6)
CCGGCC	1.54 fold enrichment (6-mer frequency, TF over GST control)	1.17 fold enrichment (6-mer frequency, TF over GST control)	1.32 fold enrichment (6-mer frequency, TF over GST control)	1.08 fold enrichment (6-mer frequency, TF over GST control)	1.27 fold enrichment (6-mer frequency, TF over GST control)	1.22 fold enrichment (6-mer frequency, TF over GST control)	1.14 fold enrichment (6-mer frequency, TF over GST control)	1.27 fold enrichment (6-mer frequency, TF over GST control)	1.06 fold enrichment (6-mer frequency, TF over GST control)	1.19 fold enrichment (6-mer frequency, TF over GST control)	1.05 fold enrichment (6-mer frequency, TF over GST control)	1.38 fold enrichment (6-mer frequency, TF over GST control)	1.16 fold enrichment (6-mer frequency, TF over GST control)	1.22 fold enrichment (6-mer frequency, TF over GST control)	1.24 fold enrichment (6-mer frequency, TF over GST control)	1.11 fold enrichment (6-mer frequency, TF over GST control)
AGCGAC	1.19 fold enrichment (6-mer frequency, TF over GST control)	1.13 fold enrichment (6-mer frequency, TF over GST control)	1.19 fold enrichment (6-mer frequency, TF over GST control)	1.19 fold enrichment (6-mer frequency, TF over GST control)	1.25 fold enrichment (6-mer frequency, TF over GST control)	1.22 fold enrichment (6-mer frequency, TF over GST control)	1.01 fold enrichment (6-mer frequency, TF over GST control)	1.12 fold enrichment (6-mer frequency, TF over GST control)	1.32 fold enrichment (6-mer frequency, TF over GST control)	1.13 fold enrichment (6-mer frequency, TF over GST control)	1.15 fold enrichment (6-mer frequency, TF over GST control)	1.01 fold enrichment (6-mer frequency, TF over GST control)	1.22 fold enrichment (6-mer frequency, TF over GST control)	1.2 fold enrichment (6-mer frequency, TF over GST control)	1.14 fold enrichment (6-mer frequency, TF over GST control)	1.17 fold enrichment (6-mer frequency, TF over GST control)
